Source: PubChem (National Center for Advancing Translational Sciences (NCATS))
Hits are enriched below; roughly 8.3% of the tested compounds scored in any of these assays.
Chronic BCR inh = chronic active BCR signaling inhibition; ABC-DLBCL IkBa-CBG/CBR reporter, luminescence ratio, 4 h; Potency, µM (doses to about 46.1 µM), without a hit: top-dose activity change, negative = inhibition, actives largely listed as inhibitors; AID 493014; 0.05% of 340,000 active; active = well fitted inhibition curve with a large enough effect in the signal ratio, with a control signal flat, not every such curve was filed as active; inconclusive = small, poorly fitted or top-dose-only effect, or effect the other way, or a change in a side signal; the % refers to the signal ratio;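 note: potency is the fitted concentration of half-maximal effect; plate controls were basal doxycycline-induced cells for no effect and cells given 10 µM MG132 for full effect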
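Doxycycline induced both beetle luciferases in TMD8 lymphoma cells; IKK-driven degradation limits the IkappaBalpha-fused green signal, while red luminescence normalises for cell number and nonspecific effects. Compounds tested up to 46 uM, 4 hrs.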
Giardia killer = kills Giardia lamblia. Giardia lamblia trophozoite viability. activity change, % at 7.66 µM, hits read low. 0.15% of 340,000 active; in the data active = activity change below about -80%; inconclusive = between about -30% and that limit;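 note: parasites exposed to compound for two days anaerobically before the ATP read; % is set by controls: 0 for no effect and ±100 for the full control effect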
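Trophozoite viability was measured as ATP-dependent luminescence, read 15-30 min after reagent addition. Before that, parasites at 100 cells/well were exposed to compounds for 48 h, anaerobically, at 37 deg C.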
SW480 rereplic = inducers of DNA re-replication in SW480 colon cancer cells; 1.8% of 340,000 active; AID 624297; Potency, µM (series often up to 46.1 µM), for inactives: at the highest dose re-replication activation, actives largely listed as activators; SW480 DNA re-replication, Hoechst DNA content imaging, 48 h; note: potency is the fitted concentration of half-maximal effect; % of control where 0% means no effect; nearly all actives have a fitted effect of over 55% in size
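Image-based DNA-content assay: after two days of treatment, nuclei were labelled with the DNA dye Hoechst and imaged, and hits were compounds raising the count of nuclei showing high fluorescence intensity.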
RORg inh = blocks mouse ROR gamma transcriptional activity. Drosophila S2 Gal4-RORgamma UAS-luciferase reporter, 20 h. P51450. 5.4% of 310,000 active. AID 2551. Potency, µM (doses to about 53.6 µM), for inactives: top-dose activity change, negative = inhibition, most hits filed as inhibitors; note: potency is the fitted concentration of half-maximal effect; % is set by controls: 0 for no effect and ±100 for the full control effect; nearly all actives have a fitted effect of over 60% in size
Target sequence (P51450 whole entry, looked up, the tested form may be a part): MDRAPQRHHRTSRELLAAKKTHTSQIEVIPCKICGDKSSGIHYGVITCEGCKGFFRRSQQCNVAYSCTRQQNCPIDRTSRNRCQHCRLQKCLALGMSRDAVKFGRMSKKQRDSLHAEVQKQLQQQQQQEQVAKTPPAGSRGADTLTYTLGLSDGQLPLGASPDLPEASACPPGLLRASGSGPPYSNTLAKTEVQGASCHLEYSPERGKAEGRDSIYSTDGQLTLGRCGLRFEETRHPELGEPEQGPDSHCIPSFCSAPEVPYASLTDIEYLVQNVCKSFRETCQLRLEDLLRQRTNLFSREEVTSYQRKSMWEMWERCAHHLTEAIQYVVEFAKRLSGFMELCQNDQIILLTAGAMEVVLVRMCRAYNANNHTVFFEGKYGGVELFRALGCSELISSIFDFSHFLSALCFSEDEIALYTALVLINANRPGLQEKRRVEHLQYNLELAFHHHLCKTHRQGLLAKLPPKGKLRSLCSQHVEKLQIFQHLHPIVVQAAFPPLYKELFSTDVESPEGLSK
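In this cell-based reporter format, copper sulfate (700 uM final) drives Gal4–ROR gamma fusion expression from a metallothionein promoter in Drosophila Schneider cells; compounds preincubated 1 hr, reporter read after 20 hr at ambient temperature.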
VP16 counter = inhibits Gal4-VP16 luciferase reporter, ROR gamma counter-screen; 3.5% of 310,000 active; Drosophila S2 Gal4-VP16 UAS-luciferase, luminescence, 20 h; Potency, µM (series often up to 53.6 µM), without a hit: at the highest dose activity, negative = inhibition, usual class: inhibitors; AID 2546;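 note: Gal4-VP16 expression switched on by copper sulfate through the metallothionein promoter; potency is the fitted concentration of half-maximal effect; % is set by controls: 0 for no effect and ±100 for the full control effect; nearly all actives have a fitted effect of over 50% in size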
MCF10A rereplic = induces DNA re-replication in MCF 10a normal breast cells | MCF 10A DNA re-replication, Hoechst nuclear intensity, 48 h | Potency, µM (series often up to 46.1 µM), without a hit: at the highest dose activity, positive = re-replication, hits mostly activators | 2.9% of 350,000 active; note: potency is the fitted concentration of half-maximal effect; % of control where 0% means no effect; nearly all actives have a fitted effect of over 50% in size
Active calls of the source: *; ? = inconclusive; . = no result given; [ ] = another dose, or the depositor's remark. Unless noted, calls come from the whole dose curve; as a rule, active = well fitted curve in the direction sought with a large enough effect; inconclusive = small, poorly fitted or top-dose-only effect, or another doubt; inactive = no such curve, though single readings can be large; an effect the other way counts as inactive or inconclusive.

SMILES	Chronic BCR inh	Giardia killer	SW480 rereplic	RORg inh	VP16 counter	MCF10A rereplic
CCOC(=O)c1c(C)nc2c(C#N)cnn2c1C	-11%	-19	4%	-14%	3%	-15%
COc1ccc(NC(=S)NC(=O)C2CCC2)cc1	-2%	?	?	8.9µM*	11µM*	-4%
NC(=O)C1Cc2ccccc2CN1C(=O)c1cc(C2CC2)nn1-c1ccccc1 (centres undefined)	-4%	0	-5%	.	.	8%
CCOC(=O)C1(CCOc2ccccc2)CCN(Cc2ccncc2)CC1	-12%	-8	0%	19%	2%	8%
O=C(NCC(=O)N1CCCC(C(F)(F)F)C1)c1ccc2ccccc2c1 (centres undefined)	12%	-5	18µM*	.	.	7%
CCCCCCCC#Cc1ccccc1C(NC(=O)OC)C(C(=O)OC)C(=O)OC (centres undefined)	.	.	.	-4%[10 µM]	13%[10 µM]	.
CC(=O)c1cccc(NC(=O)CSc2nc(=O)n(Cc3ccco3)c3c2CCC3)c1	6%	.	.	.	.	.
COc1ccc(C)cc1NC(=O)CN1C(=O)COc2ccc(C)cc21	-4%	10	4%	1%	-2%	10%
Cc1ccc(/C=N/NC(=O)c2nnn(-c3nonc3N)c2CSc2ccccc2)cc1	10%	-5	-7%	-18%	-1%	8%
COc1ccc(N2CCN(S(=O)(=O)CCNC(=O)c3ccco3)CC2)cc1	0%	25	0%	.	.	-1%
CN(C)C(CNC(=O)CCc1nc2cc(Cl)ccc2n(Cc2ccccc2)c1=O)c1ccccc1 (centres undefined)	?	6	?	.	.	14%
Oc1ccc(CNCc2ccc3c(c2)OCO3)c2cccnc12	15µM*	.	.	.	.	.
CCCc1cc(NC(=O)CCl)n(-c2ccccc2)n1	?	-26	?	?	20µM*	?
O=C(CSC1=NS(=O)(=O)c2cc(Cl)ccc2N1)Nc1ccccc1C(F)(F)F	7%	35	?	.	.	-2%
O=C(CN(c1cccc(C(F)(F)F)c1)S(=O)(=O)c1ccc(Cl)c([N+](=O)[O-])c1)NCc1ccccc1	?	-2	13µM*	-31%	?	3.7µM*
COc1cc(CN(C)CC(=O)c2[nH]c(C)c(C(C)=O)c2C)ccc1OC(F)F	?	-8	0%	3%	2.8µM*	-1%
O=C(N/N=C/c1ccc2ncccc2c1)c1cc(-c2cccs2)nc2ccccc12	-11%	-4	12%	11%	-1%	5.8µM*
O=C(c1ccc2nc[nH]c2c1)N1CCN(S(=O)(=O)c2cccc(Cl)c2)CC1	.	1	-90%	.	.	-2%
O=C(NCC1(N2CCOCC2)CCCCC1)c1cccc(S(=O)(=O)N2CCc3ccccc3C2)c1	0%	11	6%	0%	-11%	15µM*
C/C(=N\NC(=O)c1ccccc1O)c1ccc(NC(=O)Cc2ccccc2)cc1	?	-18	12µM*	?	-9%	-2%
Cc1[nH]c2ccccc2c1-c1nc2ccccc2[nH]c1=O	-17%	8	-2%	6%	10%	10%
Cc1cc(SCC(=O)N/N=C/c2ccc(O)c(O)c2O)c(C)cc1Br	12%	-4	-4%	2.8µM*	?	4%
CCN1CCc2nc3ccccc3c(C(=O)Nc3ccc(C#N)cc3)c2C1	-19%	3	-5%	9%	-5%	8%
C=CCNC(=O)C(=O)Nc1cc2c3c(c1)CCC(=O)N3CCC2	3%	?	1%	-12%	7%	?
Clc1ncnc2scc(-c3ccccc3)c12	-6%	1	1%	?	-6%	0%
SMILES	Chronic BCR inh	Giardia killer	SW480 rereplic	RORg inh	VP16 counter	MCF10A rereplic
Cc1[nH]c2ccccc2c1C(=O)COC(=O)c1ccccc1O	?	20	1%	.	.	1%
NC(=S)N/N=C/c1ccc(-c2ccc(Cl)c(Cl)c2)o1	?	16	4%	2.5µM*	2µM*	?
CCCCCCC#Cc1cncc(C(=O)NNC(=O)Nc2cc(Cl)cc(Cl)c2)c1	-10%	12	-50%	10%	2%	-32%
CCCc1nnc(NC(=O)c2cc3ccccc3o2)s1	?	10	0.26µM*	-24%	?	8%
Cc1ccc(C(=O)CC(=O)c2ccc(C)cc2O)cc1	?	2	1%	8.9µM*	?	13%
CC1CCCN(S(=O)(=O)c2ccc(C(=O)Nc3nnc(-c4ccccn4)o3)cc2)C1 (centres undefined)	5%	2	26%	1.8µM*	-2%	2%
COc1cc(NC(=S)Nc2cccnc2)cc(OC)c1	3%	-10	?	10µM*	?	-2%
Cn1c2ccccc2c(=O)c2cc(C#Cc3ccccn3)ccc21	16%	-9	-4%	?	?	-21%
COC(=O)Cc1ccc(NC(=S)N2CCC(Cc3ccccc3)CC2)cc1	-5%	8	-6%	14µM*	?	0%
N#Cc1ccc(C(=O)Nc2nnc(-c3ccco3)o2)cc1	?	-5	?	1µM*	3.2µM*	3%
Cn1nnnc1Sc1ncnc2scc(-c3ccc(F)cc3)c12	?	-8	10µM*	10µM*	24%	?
Cc1cc(C(=O)Nc2ccccc2C(=O)O)oc1C	?	-13	-3%	-16%	4%	10%
CCCc1cc(C(=O)NNC(=S)NCc2ccccc2)cs1	.	-9	-2%	4.5µM*	?	1%
CCN(CC(=O)Nc1cc(Cl)ccc1C)C(=O)CSCc1c(C)noc1C	8%	-14	6.5µM*	.	.	9%
COc1ccc(NC(=O)CN(C)C(=O)c2c(C)nn(Cc3ccccc3)c2C)cc1	-3%	9	-2%	.	.	0%
CCOc1cc(Cl)c(S(=O)(=O)NCc2ccccn2)cc1Cl	-3%	-8	-12%	13µM*	20µM*	-6%
COc1ccc(CNC(=S)Nc2ccc(Br)cc2)cc1	?	24	-3%[9.22 µM]	10µM*	11µM*	-2%
O=C(/C=C\Nc1ccc(S(=O)(=O)Nc2ncccn2)cc1)c1ccccc1	?	-5	2%	23%	28%	?
Cc1cccc(N2CCN(S(=O)(=O)c3c(C)[nH]c(C)c3C(=O)N3CCCC3)CC2C)c1 (centres undefined)	-1%	-2	-11%	3%	1%	9%
CC(=O)NC(=S)Nc1cc(C(F)(F)F)ccc1N1CCOCC1	-3%	18	2%	13µM*	?	3%
CCOc1ccccc1O[C@H](c1ccccc1)[C@H]1CNCCO1	3%	-1	-1%	.	.	?
